Measurements reported in PubChem BioAssay (EPA / NIEHS).
Records with an inconclusive call do not appear. Active and inactive are the calls of the source. The calls were made as follows, unless noted: active = hit-call score of the fitted dose curve at least 0.9, where 1 is the maximum; inactive = score below 0.9.

Key:
[1] = ATG_TAL_CIS: Attagene CIS-FACTORIAL HepG2 Assay for human TAL Basal Promoter (AID 2282966); settings: HepG2 Attagene cis-factorial TAL promoter reporter; actives raise or lower the signal;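 also: background control endpoint measuring basal TAL promoter reporter mRNA not a specific factor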
Procedure, shortened: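 Background-control endpoint: basal TAL promoter reporter transcripts in transiently transfected HepG2, measured 24 h after dosing. Read-out by RT-PCR with fluorescent primer extension and capillary electrophoresis; gain or loss of signal fitted relative to DMSO.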

[2] = ATG_TGFb_CIS: Attagene CIS-FACTORIAL HepG2 Assay for human Transforming Growth Factor (TGF) (AID 2282967); settings: HepG2 Attagene CIS TGFb reporter, mRNA transcription; actives raise or lower the signal
Procedure, shortened: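 HepG2 cells transiently transfected with cis-promoter-driven multiple reporter units measure endogenous TF activity; reporter mRNA quantified at 24 h by RT-PCR, FAM labeling, HpaI digestion and capillary electrophoresis. Bidirectional fit vs DMSO.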

[3] = ATG_VDRE_CIS: Attagene CIS-FACTORIAL HepG2 Assay for human Vitamin D Receptor Element (VDRE) (AID 2282968); settings: HepG2 VDRE cis-reporter transcription, actives raise or lower the signal
Procedure, shortened: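 Readout is VDRE-driven reporter mRNA reflecting endogenous factor activity in human HepG2 cells, sampled 24 h post-dose. Quantification used labelled RT-PCR products separated by capillary electrophoresis; bidirectional analysis relative to DMSO.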

[4] = target: Steroid hormone receptor ERR1 (Homo sapiens) (UniProt P11474); assay: ATG_ERRa_TRANS: Attagene TRANS-FACTORIAL HepG2 Assay for human Estrogen-Related Receptor alpha (ERRa) (AID 2282971; active = hit-call score of the fitted dose curve at least 0.9, where 1 is the maximum); settings: HepG2 Attagene TRANS reporter, ERRa transactivation
Chain of Steroid hormone receptor ERR1 (Homo sapiens) (P11474 whole entry, looked up, the tested form may be a part): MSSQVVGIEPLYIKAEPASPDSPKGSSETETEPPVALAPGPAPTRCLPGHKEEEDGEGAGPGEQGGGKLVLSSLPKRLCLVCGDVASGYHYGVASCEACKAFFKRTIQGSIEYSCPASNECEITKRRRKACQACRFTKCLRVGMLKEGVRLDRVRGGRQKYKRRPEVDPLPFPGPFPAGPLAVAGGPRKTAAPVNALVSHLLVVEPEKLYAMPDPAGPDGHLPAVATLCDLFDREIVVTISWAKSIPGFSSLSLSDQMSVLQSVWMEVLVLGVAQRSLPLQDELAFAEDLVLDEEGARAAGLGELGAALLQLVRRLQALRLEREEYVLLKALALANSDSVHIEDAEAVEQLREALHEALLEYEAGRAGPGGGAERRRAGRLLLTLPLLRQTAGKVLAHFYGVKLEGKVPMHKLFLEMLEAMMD
Procedure, shortened: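 Reporter transcripts from ERRa-Gal4 chimera activity measured in transiently transfected human HepG2 cells 24 hours after dosing, using RT-PCR with 6-FAM primer extension, HpaI digestion and capillary electrophoresis; DMSO is baseline.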

[5] = target: X-box-binding protein 1 (Homo sapiens) (UniProt P17861); assay: ATG_Xbp1_CIS: Attagene CIS-FACTORIAL HepG2 Assay for human X-box Binding Protein 1 (XBP1) (AID 2282972); settings: HepG2 XBP1 cis-element reporter, Attagene multiplex; actives raise or lower the signal
Chain of X-box-binding protein 1 (Homo sapiens) (P17861 whole entry, looked up, the tested form may be a part): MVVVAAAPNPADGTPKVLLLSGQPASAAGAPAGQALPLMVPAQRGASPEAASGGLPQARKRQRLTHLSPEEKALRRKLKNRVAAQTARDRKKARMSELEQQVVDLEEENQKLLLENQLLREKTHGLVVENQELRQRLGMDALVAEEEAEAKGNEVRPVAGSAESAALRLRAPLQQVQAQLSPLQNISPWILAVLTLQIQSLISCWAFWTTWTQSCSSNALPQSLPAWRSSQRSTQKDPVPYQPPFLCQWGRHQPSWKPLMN
Procedure, shortened: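 Read-out: fluorescent reporter mRNA fragments resolved by capillary electrophoresis after RT-PCR. Human HepG2 liver cells carried transfected cis-promoter reporter units and were exposed to chemicals for 24 hours. Gain or loss of signal fitted relative to DMSO baseline.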

[6] = ATG_GAL4_TRANS: Attagene TRANS-FACTORIAL HepG2 Assay for GAL4 (Internal Marker) (AID 2282976; active = hit-call score of the fitted dose curve at least 0.9, where 1 is the maximum); settings: HepG2 Attagene TRANS GAL4 internal marker reporter
Procedure, shortened: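 In transfected human HepG2 liver cells dosed 24 h, GAL4 reporter mRNA serves as a baseline marker. Detection by RT-PCR with fluorescent capillary electrophoresis, activity fitted upward relative to DMSO.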

[7] = target: Estrogen receptor (Homo sapiens) (UniProt P03372); assay: ATG_ERa_TRANS: Attagene TRANS-FACTORIAL HepG2 Assay for human Estrogen Receptor alpha (ERa) (AID 2282970; active = hit-call score of the fitted dose curve at least 0.9, where 1 is the maximum); settings: HepG2 Attagene TRANS ERa GAL4 reporter, mRNA
Chain of Estrogen receptor (Homo sapiens) (P03372 whole entry, looked up, the tested form may be a part): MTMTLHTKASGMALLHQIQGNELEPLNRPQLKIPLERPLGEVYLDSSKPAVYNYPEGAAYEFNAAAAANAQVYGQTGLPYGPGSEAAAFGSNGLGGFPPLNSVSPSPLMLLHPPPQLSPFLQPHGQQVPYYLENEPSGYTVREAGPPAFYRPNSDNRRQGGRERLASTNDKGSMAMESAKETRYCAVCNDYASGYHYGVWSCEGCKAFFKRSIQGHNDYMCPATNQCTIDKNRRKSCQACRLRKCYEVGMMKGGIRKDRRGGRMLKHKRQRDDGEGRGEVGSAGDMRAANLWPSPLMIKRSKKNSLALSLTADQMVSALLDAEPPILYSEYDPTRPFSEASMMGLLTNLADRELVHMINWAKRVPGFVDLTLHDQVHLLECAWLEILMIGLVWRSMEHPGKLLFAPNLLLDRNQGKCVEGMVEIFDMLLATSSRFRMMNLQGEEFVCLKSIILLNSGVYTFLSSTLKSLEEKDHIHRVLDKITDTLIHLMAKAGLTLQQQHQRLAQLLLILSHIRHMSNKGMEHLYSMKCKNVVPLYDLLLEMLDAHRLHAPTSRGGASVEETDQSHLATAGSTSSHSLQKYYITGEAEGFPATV
Procedure, shortened: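 Reporter transcripts were measured 24 h after dosing by RT-PCR with fluorescent primer extension and capillary electrophoresis. The system is transiently transfected HepG2 expressing exogenous NR-Gal4 chimeras driving GAL4-UAS reporters; DMSO is the baseline.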

[8] = ATG_M_19_TRANS: Attagene TRANS-FACTORIAL HepG2 Assay for M19 Transcription Factor (Internal Marker) (AID 2282974; active = hit-call score of the fitted dose curve at least 0.9, where 1 is the maximum); settings: HepG2 Attagene TRANS-FACTORIAL M19 internal marker reporter
Procedure, shortened: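 Background-control readout: after 24 h chemical exposure of transfected HepG2 carrying GAL4-driven reporter units, RNA was reverse-transcribed, amplified, fluorescently labeled and sized by capillary electrophoresis; gain-of-signal fit against DMSO.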

[9] = target: Estrogen-related receptor gamma (Homo sapiens) (UniProt P62508); assay: ATG_ERRg_TRANS: Attagene TRANS-FACTORIAL HepG2 Assay for human Estrogen-Related Receptor gamma (ERRg) (AID 2282977; active = hit-call score of the fitted dose curve at least 0.9, where 1 is the maximum;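 also: hits increase reporter signal over DMSO so potencies reflect activators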); settings: HepG2 Attagene TRANS reporter, ERRg transactivation
Chain of Estrogen-related receptor gamma (Homo sapiens) (P62508 whole entry, looked up, the tested form may be a part): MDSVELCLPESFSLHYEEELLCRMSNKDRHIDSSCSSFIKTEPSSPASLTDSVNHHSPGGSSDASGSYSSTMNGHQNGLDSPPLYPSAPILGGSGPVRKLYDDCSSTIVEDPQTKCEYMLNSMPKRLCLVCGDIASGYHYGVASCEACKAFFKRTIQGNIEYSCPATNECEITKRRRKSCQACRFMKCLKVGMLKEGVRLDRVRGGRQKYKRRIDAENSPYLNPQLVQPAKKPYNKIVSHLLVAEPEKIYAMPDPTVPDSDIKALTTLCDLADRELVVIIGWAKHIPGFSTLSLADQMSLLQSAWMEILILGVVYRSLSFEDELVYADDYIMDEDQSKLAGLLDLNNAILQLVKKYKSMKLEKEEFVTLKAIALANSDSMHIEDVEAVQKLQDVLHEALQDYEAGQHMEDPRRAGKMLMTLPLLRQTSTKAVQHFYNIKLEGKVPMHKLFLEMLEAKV
Procedure, shortened: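 Exogenous NR-Gal4 chimera activity measured as reporter transcript induction after 24 h in transiently transfected HepG2 cells. RNA reverse-transcribed, PCR-amplified, 6-FAM-labelled and resolved by capillary electrophoresis; increase over DMSO baseline.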

Measured: AC50

CC(C)(C#N)c1cc(Cn2cncn2)cc(C(C)(C)C#N)c1
not listed: [7] | [8] | [9]
inactive: all other assays above

COc1nc(C)nc(N)n1
inactive: [1] | [2] | [3] | [5]

COc1cc2ncnc(Nc3cccc(Cl)c3)c2cc1OC
active: [1] 13.4 µM | [3] 12.7 µM | [5] 8.13 µM
inactive: [2] | [7] | [6]

CC1CCC(C(C)CS)CC1S (stereo not drawn)
not listed: [7] | [9]
inactive: all other assays above

Cc1ccc(C=O)cc1
not listed: [4] | [9]
inactive: all other assays above

CCCCNC(=O)NS(=O)(=O)c1ccc(N)cc1
inactive: [1] | [2] | [3] | [4] | [5]

CC1(C)C(=O)N(Br)C(=O)N1Cl
not listed: [7] | [9]
inactive: all other assays above

O=C1C(c2[nH]c3ccc(S(=O)(=O)O)cc3c2O)=Nc2ccc(S(=O)(=O)O)cc21
not listed: [7] | [8] | [9]
inactive: all other assays above

C=CC(=O)OCCn1c(=O)n(CCOC(=O)C=C)c(=O)n(CCOC(=O)C=C)c1=O
active: [3] 4.16 µM | [5] 8.6 µM
not listed: [7] | [8]
inactive: all other assays above

O=C(O)CCCCC1CCSS1 (stereo not drawn)
inactive: [1] | [2] | [3] | [5]

CCCC(=O)c1cc(O)c(O)cc1O
not listed: [4]
inactive: all other assays above

Nc1cc(N)cc(C(=O)O)c1
not listed: [4] | [9]
inactive: all other assays above

O=[N+]([O-])c1ccc(C=Cc2ccc([N+](=O)[O-])cc2S(=O)(=O)O)c(S(=O)(=O)O)c1
not listed: [4] | [6] | [9]
inactive: all other assays above

c1cc(C(c2ccc(OCC3CO3)cc2)c2ccc(OCC3CO3)cc2)ccc1OCC1CO1 (stereo not drawn)
active: [1] 24.2 µM | [2] 23.7 µM | [3] 10 µM | [5] 7.9 µM

CCCCCCCCC
not listed: [4] | [9]
inactive: all other assays above

Cc1ccc(C(=O)c2cc(O)c(O)c([N+](=O)[O-])c2)cc1
inactive: [1] | [2] | [3] | [5]

CC(CCO)CCc1ccccc1 (stereo not drawn)
active: [7] 25.2 µM
inactive: [1] | [2] | [3] | [5] | [8]

CCCCCCCCC=O
not listed: [7] | [8]
inactive: all other assays above

Cc1cccc(C)c1[N+](=O)[O-]
inactive: [1] | [2] | [3] | [5]

CC(C)(C)c1cc(CCC(=O)NN)cc(C(C)(C)C)c1O
not listed: [7] | [9]
inactive: all other assays above

NCCCN1CCOCC1
inactive: [1] | [2] | [3] | [5]

CCCC/C=C\CCCCCCCCCC=O
not listed: [7]
inactive: all other assays above

COc1ccc(Cl)cc1C
not listed: [7]
inactive: all other assays above

CC[C@]12CCCN3CCc4c(n(c5ccccc45)[C@@](O)(C(=O)OC)C1)[C@@H]32
not listed: [7] | [8]
inactive: all other assays above

O=C(OCc1ccccc1)C(=O)OCc1ccccc1
not listed: [4] | [8] | [9]
inactive: all other assays above

CC1(C)[C@H](C(=O)OCc2cccc(Oc3ccccc3)c2)[C@@H]1C=C(Cl)Cl
not listed: [4] | [8] | [9]
inactive: all other assays above

Nc1cc([N+](=O)[O-])ccc1Cl
not listed: [7] | [8] | [9]
inactive: all other assays above

O=C(O)CN(CCN(CC(=O)O)CC(=O)O)CCN(CC(=O)O)CC(=O)O
not listed: [7]
inactive: all other assays above

CCN(CC)CCOC(=O)c1ccc(N)cc1
not listed: [7]
inactive: all other assays above

Cc1ccc(C(=O)O)o1
inactive: [1] | [2] | [3] | [5]

CC(C#N)(CCC(=O)O)N=NC(C)(C#N)CCC(=O)O (stereo not drawn)
not listed: [6] | [7] | [8]
inactive: all other assays above

CCN(CC)c1ccc(C(=C2C=CC(=[N+](CC)CC)C=C2)c2ccc(S(=O)(=O)O)cc2S(=O)(=O)[O-])cc1
not listed: [7]
inactive: all other assays above

CCCCCC=CCC(=O)OC
not listed: [4] | [7] | [9]
inactive: all other assays above

C=C(C)C(=O)OCCOC(=O)CC(C)=O
not listed: [4] | [7] | [9]
inactive: all other assays above

O=C(O)c1snc(Cl)c1Cl
active: [3] 161 µM | [5] 140 µM
inactive: [1] | [2]

CCCCO
not listed: [4] | [7] | [9]
inactive: all other assays above

O=[N+]([O-])c1ccc(Nc2ccc(Nc3ccccc3)c(S(=O)(=O)O)c2)c([N+](=O)[O-])c1
inactive: [1] | [3] | [8] | [6]
active: [2] 148 µM | [5] 172 µM

C=CC(=O)NCOCC(C)C
inactive: [1] | [2] | [5] | [8]
active: [3] 34.3 µM

OC[C@H]1O[C@H](O[C@]2(CCl)O[C@H](CCl)[C@@H](O)[C@@H]2O)[C@H](O)[C@@H](O)[C@H]1Cl
not listed: [4] | [7] | [9]
inactive: all other assays above

O=C(O)c1ccc(C(=O)O)cc1
not listed: [4] | [7] | [9]
inactive: all other assays above

O=C(Oc1ccccc1)c1ccc(O)cc1
active: [3] 159 µM
inactive: [1] | [2] | [5] | [8] | [6]

O=C1CCCCCCCCCCCCCCO1
active: [2] 158 µM
inactive: [1] | [3] | [5] | [8] | [6]

O=S(=O)(O)NC1CCCCC1
inactive: [1] | [2] | [3] | [5] | [8]

COc1cc(C=O)ccc1OC(=O)C(C)C
not listed: [4] | [7]
inactive: all other assays above

CSc1nnc(C(C)(C)C)c(=O)[nH]1
not listed: [4] | [7] | [9]
inactive: all other assays above

CCN(CC)c1ccc2c(-c3ccccc3C(=O)O)c3ccc(=[N+](CC)CC)cc-3oc2c1
inactive: [1] | [2] | [8] | [6]
active: [3] 33.5 µM | [5] 100 µM

CCC(C)CCCC(C)(C)O (stereo not drawn)
inactive: [1] | [2] | [3] | [5] | [8]

C=C(C)C(=O)O
not listed: [4] | [7] | [9]
inactive: all other assays above

Cc1ccc2ccccc2n1
not listed: [4] | [7] | [9]
inactive: all other assays above

CC(C)=CCCC(C)CC=O (stereo not drawn)
inactive: [1] | [2] | [3] | [5] | [8]

CCCCCC(CO)CCC (stereo not drawn)
inactive: [1] | [2] | [3] | [5] | [8]

O=c1oc(=O)c2cc3c(=O)oc(=O)c3cc12
not listed: [4] | [7]
inactive: all other assays above

CCC(=O)OCc1ccccc1
inactive: [1] | [2] | [3] | [5] | [8]

C=CCOc1nc(OCC=C)nc(OCC=C)n1
inactive: [1] | [2] | [3] | [5] | [8]
